# HPGD block = inhibitors of human 15-hydroxyprostaglandin dehydrogenase (HPGD). P15428. purified HPGD, NADH fluorescence kinetic, PGE2 substrate. Potency, µM, without a hit: at the highest dose activity change, negative = inhibition, hits mostly inhibitors. 4.3% of 150,000 active; also: potency is read from the fitted curve at half-maximal effect
#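 20 nM HPGD preincubated 15 min at room temperature with compound in 50 mM Tris-HCl pH 8, 0.01% Tween 20. Started with 1 mM NAD+ and 30 uM prostaglandin E2; NADH fluorescence (360/450 nm) read 5 times over 30-s intervals, last minus first.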
# PNC inhibitor = blocks assembly of the perinucleolar compartment | 3.1% of 140,000 active | PC3M PTB-GFP, PNC prevalence imaging, 16 h; hits give low values | activity change (PNC), negative = inhibition, % at 10 µM;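 active = readout at or below -70, meaning at least 70% loss of cells showing the perinucleolar compartment, a nuclear body marking cancer cells; inconclusive = readout between -30 and a set limit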;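 also: plate controls were DMSO wells for no effect and camptothecin positive control wells for full effect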
#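 PC3M cells stably expressing PTB-GFP, 750–1000 cells/well, treated 16 h at 37 °C with compound (23 nl of library stock), in duplicate. After paraformaldehyde fixation and Hoechst stain, imaged at 20x; PNC prevalence scored by image analysis.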
# ALDH1A1 inh = blocks purified human ALDH1A1 activity. P00352. 7.3% of 220,000 active. Purified ALDH1A1, NADH fluorescence, propionaldehyde substrate. AID 1030. Potency, µM (top dose mostly 75.3 µM), without a hit: at the top dose activity, negative = inhibition, hits mostly inhibitors;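 also: potency is read from the fitted curve at half-maximal effect; plate controls were no enzyme wells and a reference inhibitor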
# Target sequence (P00352 whole entry, looked up): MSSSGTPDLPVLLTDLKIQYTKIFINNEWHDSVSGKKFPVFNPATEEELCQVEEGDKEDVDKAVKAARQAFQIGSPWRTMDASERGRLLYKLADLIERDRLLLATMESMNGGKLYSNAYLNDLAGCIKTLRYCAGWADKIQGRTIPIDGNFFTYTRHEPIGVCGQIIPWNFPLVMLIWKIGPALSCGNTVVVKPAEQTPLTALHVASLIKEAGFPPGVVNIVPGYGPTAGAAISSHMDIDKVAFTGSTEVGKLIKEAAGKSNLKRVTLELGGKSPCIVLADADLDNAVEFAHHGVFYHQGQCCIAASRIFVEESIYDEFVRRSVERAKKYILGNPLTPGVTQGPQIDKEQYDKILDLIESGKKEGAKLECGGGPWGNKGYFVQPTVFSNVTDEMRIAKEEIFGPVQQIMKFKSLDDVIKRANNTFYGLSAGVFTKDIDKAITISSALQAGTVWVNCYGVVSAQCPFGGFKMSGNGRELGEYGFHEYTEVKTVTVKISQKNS
# Starred values were filed as active, the others as inactive; ? = inconclusive; / = no result shown; [ ] = dose if it differs, or a comment. Most compounds without a hit are left out; they make up all but 11% or so of the library. Unless noted, calls follow the shape of the dose curve; as a rule, active = well fitted inhibition curve with a large enough effect (not every such curve was filed as active); inconclusive = small, poorly fitted or top-dose-only effect, or another doubt; inactive = no such curve, though single readings can be large or run the other way. Unless noted, % is scaled to controls: 0 for no effect and ±100 for the full control effect.
SMILES,HPGD block,PNC inhibitor,ALDH1A1 inh
O=C(NC1CCN(C(=O)Nc2ccccc2Cl)CC1)c1ccccc1,/,/,5%
O=C(O)/C=C/C(=O)Nc1ccc2c(c1)NC(=O)CO2,/,/,22µM*
Cc1ccc(NC(=O)OCc2cc(-c3ccccc3)on2)cc1,/,/,2%
CCn1c(C)nc2cc(C(=O)NNC(=O)CCC3CCCC3)ccc21,-8%,10,-4%
N#C/C(=C1/CCCCCN1)c1nc2ccccc2s1,-9%,?,-14%
CC(C)(C)c1nnc2sc(SCC(=O)c3ccc(Cl)cc3)nn2c1=O,28µM*,-11,4.5µM*
CCNC(=O)NC(=O)CN(C)c1ccccc1,/,/,-2%
CCN(CCn1cccn1)C(=O)CCc1nnc(CCCc2ccccc2)o1,/,/,11%
N#CC1=C(N)Nc2ncnn2C1c1ccc(F)cc1 (stereo unspecified),-9%,-17,2%
O=C(COc1ccc(Cl)cc1)Nc1ccc(Cl)cn1,/,-25,1%
COc1ccc(N=C2NN=C(c3c(C)[nH]c4ccccc34)CS2)cc1,-23%,-21,14µM*
Cc1cc2n(n1)C(c1c[nH]c3ccccc13)Nc1ccccc1-2 (stereo unspecified),-27%,?,?
Cc1c(/C=N/NC(=O)CNc2ccccc2)c2ccccn2c1C(=O)c1ccccc1,/,37,?
CC1(C)OC(C(O)(c2cc(C(F)(F)F)cc(C(F)(F)F)c2)c2cc(C(F)(F)F)cc(C(F)(F)F)c2)C(C(O)(c2cc(C(F)(F)F)cc(C(F)(F)F)c2)c2cc(C(F)(F)F)cc(C(F)(F)F)c2)O1 (stereo unspecified),/,/,17%[13.5 µM]
COc1cc2c(cc1OC)C(C1C(=O)CC(C)(C)CC1=O)N(C(=O)CCl)CC2 (stereo unspecified),-11%,-80*,?
CN(C)Cc1nc2c(c(=O)[nH]1)C1(CCCCC1)Cc1ccccc1-2,-16%,-15,1%
O=C1CCCC2=C1C1(CCCC1)N=C(Nc1nc3ccccc3s1)N2,?,-117*,?
Cn1cc(SCC(=O)Nc2nc3ccccc3s2)c2ccccc21,-10%,-89*,-15%
O=c1c(-c2cccs2)nc2cnc(N3CCOCC3)nc2n1Cc1cccs1,/,/,0%
CCOC(=O)c1ccc(N2N=C(C)/C(=C/C=C/c3ccco3)C2=O)cc1,-25%,29,0.22µM*
CCn1nnnc1SCC(=O)Nc1nnc(C(C)C)s1,3%,?,?
COc1ccc(-n2nnc3c(SCC(=O)NCc4ccco4)ncnc32)cc1,28µM*,2,?
CCn1c(SCC(=O)Nc2nccs2)nnc1-c1ccccc1,1%,?,-5%
O=C(O)/C=C/C(=O)NCCc1ccccc1,/,/,-16%
Cc1cc(Br)cc2cn[nH]c12,/,/,-11%
SMILES,HPGD block,PNC inhibitor,ALDH1A1 inh
COc1cc(CNc2ccc(N3CCN(C(C)=O)CC3)cc2)ccc1OCc1ccccc1,/,/,18µM*
N/C(=N\OC(=O)c1ccco1)c1ccc(Br)cc1,-11%,-14,3.2µM*
c1nc(N2CCOCC2)c2c3c(sc2n1)CCCC3,-7%,-12,6%
CCC(C)NC(=O)C1CCCN(S(=O)(=O)c2ccc(-n3cnnn3)cc2)C1 (stereo unspecified),1%,-26,11%
COc1cc2c(cc1OC)C(c1ccc(-c3cc(Cl)ccc3Cl)o1)=NCC2,16µM*,?,?
CCN1C(=O)/C(=C\c2nc3ccccc3c(=O)n2CC)c2ccccc21,/,/,14µM*
O=C(COC(=O)c1ccc([N+](=O)[O-])o1)Nc1cccc(S(=O)(=O)N2CCOCC2)c1,-18%,?,1µM*
COC(=O)CNC(=O)CN1C(=O)N(c2cccc(Cl)c2)C(N(O)C(=O)Nc2cccc(Cl)c2)C1(C)C (stereo unspecified),-19%,-23,?
C#CCCOC(=O)N1C2=NC(C(=O)OC)=C(C(=O)OC)[C@@H]3N(Cc4ccccc4)c4ccccc4[C@]23C[C@H]1C(=O)OC,-6%,/,-6%[13.5 µM]
CC1CCC2(CC1)NC(=O)N(Cc1cc(=O)n3ccsc3n1)C2=O (stereo unspecified),/,/,-3%
CCOC(=O)N1CCC(Nc2c(NCCCN(CC)c3cccc(C)c3)c(=O)c2=O)CC1,?,-27,3%
Cc1noc2ncnc(N3CCCCC3)c12,/,/,32µM*
CC(C)C(=O)NCCc1c[nH]c2ccccc12,-25%,-124*,0%
Cc1cc(=Nc2ccc3c(c2)c(N)cc(C)[n+]3C)nc(N)n1C,-10%,/,-4%[13.5 µM]
CC(=O)Nc1ccccc1NS(=O)(=O)c1ccc(Cl)cc1,3%,3,9%
C=CCOc1ccc(Br)cc1CNCC,/,/,-8%
COC(=O)c1cc(Br)c(=O)n(-c2cc(C)on2)c1,-17%,-24,-1%
Cc1cc2cc(CNC(=O)c3cccc([N+](=O)[O-])c3)ccc2[nH]1,?,9,-7%
O=C(O)CCCN=CC1=C(O)C(C(=O)c2ccccc2)CCC1=O (stereo unspecified),-4%,?,?
Cc1cc(C)cc(Cn2ncc(Cl)c(Cl)c2=O)c1,-8%,?,28µM*
Cc1cccc(N2C(=O)CCC2=O)n1,0%,-21,14%
O=C(CSc1ncn(-c2ccccc2)n1)Nc1nccs1,8%,-2,16%
CN(C)CCCNc1ccc(-c2nn(C)c(=O)c3ccccc23)cc1[N+](=O)[O-],/,/,5%
CC(C)(C)NC(=S)Nc1cccc(C(F)(F)F)c1,/,/,-1%
c1cncc(Nc2nc(-c3cccs3)cs2)c1,?,?,7.9µM*
SMILES,HPGD block,PNC inhibitor,ALDH1A1 inh
Cc1cccc(OCc2nnc(SCC(=O)Nc3cc(C)on3)n2C)c1,-6%,?,10%
CC(=O)NC1=NN(C(C)=O)C(C)(CS(=O)(=O)c2ccc3ccccc3c2)S1 (stereo unspecified),-5%,4,-6%
CCOC(=O)N1CCN(C2=CC(=O)OC23CCCCC3)CC1,-11%,-22,?
C=CC(C)(O)CC1[C@@]2(C)CCCC(C)(C)C2CC[C@]1(C)O (stereo partly specified),-4%,/,1%
CC(C)CC(=O)Nc1nc(=S)ss1,14µM*,-8,3.5µM*
CCOC(=O)c1c(NC(=O)CSc2nnc(CNc3ccc(Cl)cc3)o2)sc(C)c1C,-4%,-107*,11µM*
C=C(CC1([C@@H](NP(=O)(c2ccccc2)c2ccccc2)[C@H]2C[C@@H]2CCN(C(=O)OCC)S(=O)(=O)c2ccc(C)cc2)CC1)c1ccccc1,-11%,/,-8%
CCSCCCC(=O)O,-8%,/,-8%[13.5 µM]
COc1ccc(NC(C#N)c2ccccc2OCc2ccccc2)cc1 (stereo unspecified),/,26,?

# Bioassay records deposited in PubChem BioAssay by National Center for Advancing Translational Sciences (NCATS).
